The nature of assay [1]: qHTS assay to test for compound auto fluorescence at 535 nm (green) in HEK293 cells (AID 720680). (In qHTS, concentration-response curves come from the screen itself.)
The nature of assay [2]: qHTS assay to test for compound auto fluorescence at 460 nm (blue) in HEK293 cell free culture (AID 720681). The procedure, abridged: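 Test compounds were pinned into cell-free culture medium (DMEM with 10% FBS) and fluorescence was read directly at Ex/Em 405/460 nm. Signals were expressed as fluorescence equivalents of triamterene, with DMSO vehicle as control.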
Assay [3] in a line: qHTS assay to test for compound auto fluorescence at 535 nm (green) in HEK293 cell free culture (AID 720682). The procedure, abridged:
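Compounds were pin-transferred into cell-free DMEM with 10% FBS, and green fluorescence was read at excitation 485 nm and emission 535 nm. Intensities were expressed as fluorescein-equivalent values.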

A short description of assay [4]: qHTS assay to test for compound auto fluorescence at 590 nm (red) in HEK293 cell free culture (AID 720683). In short, it runs like this: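 Tox21 10K library compounds were pinned into cell-free DMEM with 10% FBS and fluorescence was read at excitation 540 nm. Activity is expressed as Rose Bengal sodium equivalency.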
Assay [5] is described as follows: qHTS assay to test for compound auto fluorescence at 590 nm (red) in HepG2 cell free culture (AID 720684). In short, it runs like this: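 Ex 540 / Em 590 nm read of compound in cell-free MEM (10% FBS). Rose Bengal sodium reference.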
Assay [6] can be described thus: qHTS assay to test for compound auto fluorescence at 460 nm (blue) in HepG2 cell free culture (AID 720685). The procedure, abridged: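 Cell-free plates of MEM plus 10% FBS received 23 nL compound or DMSO vehicle; blue-channel (405/460 nm) intensity scored against triamterene as reference fluorophore.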
The nature of assay [7]: qHTS assay to test for compound auto fluorescence at 535 nm (green) in HepG2 cell free culture (AID 720686).
A short description of assay [8]: qHTS assay to test for compound auto fluorescence at 460 nm (blue) in HepG2 cells (AID 720687). The procedure, abridged:
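Cells (2,000/well in MEM with 10% FBS) attached overnight at 37 C, then were exposed to compound or DMSO for 1 hr at 37 C, 5% CO2. Fluorescence read at Ex/Em 405/460 nm, expressed as triamterene-equivalent signal.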

Assay [9] addresses Glucocorticoid receptor (Homo sapiens) (UniProt P04150). Kind of assay: qHTS assay to identify small molecule antagonists of the glucocorticoid receptor (GR) signaling pathway (AID 720692; active = well fitted inhibition curve with a large enough effect in the signal ratio in the repeat runs, not every such curve was filed as active; inconclusive = weak or mixed curves, or effect the other way; inactive = no such curve, though single readings can be large or run the other way; the % refers to the signal ratio; also: potency is read from the fitted curve at half-maximal effect). In short, it runs like this:
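Quantitative HTS in antagonist format: HeLa cells expressing endogenous GR and a stably integrated GRE-bla reporter, stimulated with 5 nM dexamethasone (final) alongside test compounds for 18 h.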

Assay [10] shares this target. Kind of assay: qHTS assay to identify small molecule agonists of the glucocorticoid receptor (GR) signaling pathway (AID 720691; active = well fitted activation curve with a large enough effect in the signal ratio in the repeat runs, not every such curve was filed as active; inconclusive = weak or mixed curves, or effect the other way; inactive = no such curve, though single readings can be large or run the other way; the % refers to the signal ratio; also: potency is read from the fitted curve at half-maximal effect). The conditions noted are these: GR-bla HeLa, beta-lactamase reporter ratio, 18 h; activation: at 62.4 µM (top of the series). In short, it runs like this: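 Cells: GR-bla HeLa, endogenous GR with stably integrated GRE-beta-lactamase reporter. Treatment 18 h, 37 C, compounds delivered in DMSO. Detection via LiveBLAzer B/G FRET substrate, 2 h RT, fluorescence intensity.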

17 molecules from PubChem BioAssay (Tox21) can be followed below.

SMILES strings stand for the structures. A number with no mark means an inactive call. Calls of active or inactive are those of the source. Unless noted, calls follow the shape of the dose curve; as a rule, active = well fitted curve in the direction sought with a large enough effect in the repeat runs; inconclusive = weak or mixed curves; inactive = flat fitted curve, though single readings scatter.

Sequence of Glucocorticoid receptor (Homo sapiens) (P04150 whole entry, looked up): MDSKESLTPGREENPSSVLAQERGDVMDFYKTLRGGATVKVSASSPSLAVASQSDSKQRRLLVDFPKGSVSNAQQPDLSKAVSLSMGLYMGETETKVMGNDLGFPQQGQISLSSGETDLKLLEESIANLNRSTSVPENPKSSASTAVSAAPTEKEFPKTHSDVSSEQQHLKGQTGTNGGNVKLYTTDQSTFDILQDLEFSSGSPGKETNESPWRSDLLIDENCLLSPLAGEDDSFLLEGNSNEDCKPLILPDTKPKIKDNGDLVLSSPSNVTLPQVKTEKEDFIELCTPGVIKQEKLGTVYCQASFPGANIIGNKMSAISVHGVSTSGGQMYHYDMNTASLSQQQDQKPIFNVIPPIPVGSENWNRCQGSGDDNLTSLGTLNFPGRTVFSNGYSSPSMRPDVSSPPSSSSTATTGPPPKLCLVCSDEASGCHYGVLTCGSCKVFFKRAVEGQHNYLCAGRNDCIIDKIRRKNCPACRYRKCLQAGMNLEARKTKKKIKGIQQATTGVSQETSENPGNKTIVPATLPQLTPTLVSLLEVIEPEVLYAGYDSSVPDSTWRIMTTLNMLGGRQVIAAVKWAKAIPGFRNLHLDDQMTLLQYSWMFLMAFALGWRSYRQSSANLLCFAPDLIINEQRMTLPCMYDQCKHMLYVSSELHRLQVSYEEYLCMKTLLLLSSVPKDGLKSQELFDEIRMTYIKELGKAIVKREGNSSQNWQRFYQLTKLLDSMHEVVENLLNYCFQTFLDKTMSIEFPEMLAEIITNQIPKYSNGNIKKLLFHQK

On to `O=C(NOCC1CC1)c1ccc(F)c(F)c1Nc1ccc(I)cc1Cl`, for which the molecule was called inactive in assay [1] and in [3]. Moreover, the Potency result in assay [2], in [4], in assay [5], in [6], in [7] and in assay [8] was “inactive” each time. In addition, in [9], the Potency was 10.7 µM (active).

Consider `Nc1ccc(N)c2ccccc12`, for which the molecule was classed as inactive in [1] and in assay [3]. In addition, the Potency result in [2], in assay [4], in [5], in assay [6] and in assay [8] was “inactive” in each case.

With `CCN(C(=O)N(CC)c1ccccc1)c1ccccc1`, the molecule was called inactive in assay [1] and in [3]. Besides, the Potency entry in [2], in assay [4], in [5], in assay [6], in assay [7] and in assay [8] was “inactive” throughout. Further, the Potency result in assay [10] and in [9] was “inactive” each time.

For the molecule `COc1ccc(C(=O)/C(Br)=C\C(=O)O)cc1`, the call in assay [1] and in assay [3] was inactive. The Potency entry in assay [2], in assay [4], in assay [5], in assay [6], in [7] and in assay [8] was “inactive” in each case. Also, the Potency result in [10] and in [9] was “inactive” throughout.

For the molecule `CCCCCCCCCCCCCCCC(=O)OC[C@H](O)[C@H]1OC(=O)C(O)=C1O`, the Potency entry in assay [2], in assay [4], in [5], in [6], in [7] and in [8] was “inactive” each time. Besides, in assay [3], the call was inactive.

In the case of `Clc1ccccc1C(c1ccccc1)(c1ccccc1)n1ccnc1`, the result in assay [1] and in [3] was inactive. In addition, the Potency result in [2], in assay [4], in [5], in assay [6], in [7] and in [8] was “inactive” in each case. Moreover, the Potency in [9] is 7.23 µM (active).

Turning to `COCCCC/C(=N\OCCN)c1ccc(C(F)(F)F)cc1`, the result in assay [1] and in assay [3] was inactive. For the same molecule, the Potency entry in assay [2], in assay [4], in assay [5], in assay [6], in assay [7] and in [8] was “inactive” each time. In addition, the Potency result in assay [10] and in assay [9] was “inactive” each time.

As to `Clc1ccc2nsnc2c1NC1=NCCN1`, the call in assay [1] and in assay [3] was inactive. The Potency entry in [2], in assay [4], in [5], in assay [6], in [7] and in assay [8] was “inactive” throughout. In [9], the Potency result was “inactive”.

With `Oc1cc2ccccc2c2ccccc12`, the molecule was called inactive in assay [1] and in assay [3]. The Potency entry in assay [2], in assay [4], in assay [5], in [6], in assay [7] and in [8] was “inactive” in each case. Moreover, the Potency in assay [9] was 19.5 µM (active).

Turning to `Oc1ccc(C2(c3ccc(O)cc3)CC3CC2C2CCCC32)cc1` (configuration not stated), the call in [1] and in assay [3] was inactive. The Potency entry in assay [2], in [4], in assay [5], in [6], in assay [7] and in [8] was “inactive” in each case. Besides, the Potency in assay [9] is 18.7 µM (active).

Turning to `Cc1ccc2oc(CN(Cc3ccccc3)C(=O)Nc3c(F)cc(F)cc3F)c(-c3ccc(Cl)cc3)c2c1`, the molecule was classed as inactive in assay [1] and in assay [3]. Besides, the Potency entry in [2], in [4], in assay [5], in assay [6], in [7] and in assay [8] was “inactive” each time. Also, the Potency entry in assay [10] and in assay [9] was “inactive” throughout.

As for `O=C(OC[C@H]1O[C@@H](OC(=O)c2cc(O)c(O)c(OC(=O)c3cc(O)c(O)c(O)c3)c2)[C@H](OC(=O)c2cc(O)c(O)c(OC(=O)c3cc(O)c(O)c(O)c3)c2)[C@@H](OC(=O)c2cc(O)c(O)c(OC(=O)c3cc(O)c(O)c(O)c3)c2)[C@@H]1OC(=O)c1cc(O)c(O)c(OC(=O)c2cc(O)c(O)c(O)c2)c1)c1cc(O)c(O)c(OC(=O)c2cc(O)c(O)c(O)c2)c1`, the call in [1] and in assay [3] was inactive. The Potency result in assay [2], in [4], in assay [5], in [6], in [7] and in assay [8] was “inactive” in each case. The Potency result in assay [9] is “inactive”.

Regarding `CCCCC(CC)COC(=O)c1ccccc1C(=O)O` (configuration not stated), the molecule was classed as inactive in assay [1] and in [3]. For the same molecule, the Potency result in assay [2], in assay [4], in assay [5], in assay [6], in [7] and in [8] was “inactive” in each case. Also, the Potency entry in assay [10] is “inactive”. Moreover, in assay [9], the Potency was 39.6 µM (active).

With `COc1cc(/C=C/C(=O)O[C@H]2CC[C@]34C[C@]35CC[C@]3(C)[C@@H]([C@H](C)CCC=C(C)C)CC[C@@]3(C)[C@@H]5CC[C@H]4C2(C)C)ccc1O`, the molecule was called inactive in assay [1] and in assay [3]. Also, the Potency entry in assay [2], in assay [4], in assay [5], in [6], in [7] and in [8] was “inactive” throughout. In addition, the Potency result in assay [9] was “inactive”. Further, the Potency in assay [10] is 1.51 µM [inconclusive] (active).

With `CCCCCOC(=O)CCCC`, the molecule was classed as inactive in assay [1] and in assay [3]. For the same molecule, the Potency result in assay [2], in [4], in [5], in assay [6], in assay [7] and in assay [8] was “inactive” each time. Moreover, the Potency entry in [10] and in [9] was “inactive” each time.

In the case of `O=C(Oc1cccc2cccnc12)c1ccccc1`, the molecule was called inactive in assay [1] and in [3]. The Potency entry in assay [2], in assay [4], in assay [5], in [6], in assay [7] and in [8] was “inactive” throughout. Further, the Potency entry in [9] is “inactive”.

With `O=C(O)c1cc(O)c2c(c1)C(=O)c1cccc(O)c1C2=O`, the call in [1] and in assay [3] was inactive. For the same molecule, the Potency result in assay [2], in assay [4], in [5], in assay [6], in assay [7] and in assay [8] was “inactive” in each case. Also, the Potency result in assay [10] and in assay [9] was “inactive” throughout.
